Source: PubChem BioAssay (National Center for Advancing Translational Sciences (NCATS))
Sampled rows, rich in hits. Any-hit rate of the full collection: about 7.6%.
KCNH2 3.1 block: blocks the human KCNH2 3.1 channel isoform | U2OS KCNH2 3.1, thallium flux FluxOr; hits give low values | activity change, % (tested at about 1.8 µM) | 340,000 compounds, 0.95% hits;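 active = maximum activity change below -70%; inconclusive = maximum activity change from -70% to -50%; inactive = maximum activity change above -50%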;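 note: thallium influx rate constant from kinetic fluorescence after stimulation buffer; % is set by controls: 0 for no effect and ±100 for the full control effect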
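Measured as rate of thallium-driven FluxOr signal in transduced U2OS cells carrying the 3.1 channel, read kinetically for 2 min upon stimulation; values are rate constants scaled to DMSO control wells.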
KCNH2 WT inh: blocks the wildtype human KCNH2 potassium channel; activity change, % at 1.84 µM; AID 720551; Q12809; 340,000 compounds, 0.37% hits; U2OS, BacMam KCNH2, thallium flux FluxOr; hits give low values;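 active = maximum activity change below -70%; inconclusive = maximum activity change between -70% and -50%; inactive = maximum activity change above -50%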; note: % is set by controls: 0 for no effect and ±100 for the full control effect
Target sequence (Q12809 whole entry, looked up): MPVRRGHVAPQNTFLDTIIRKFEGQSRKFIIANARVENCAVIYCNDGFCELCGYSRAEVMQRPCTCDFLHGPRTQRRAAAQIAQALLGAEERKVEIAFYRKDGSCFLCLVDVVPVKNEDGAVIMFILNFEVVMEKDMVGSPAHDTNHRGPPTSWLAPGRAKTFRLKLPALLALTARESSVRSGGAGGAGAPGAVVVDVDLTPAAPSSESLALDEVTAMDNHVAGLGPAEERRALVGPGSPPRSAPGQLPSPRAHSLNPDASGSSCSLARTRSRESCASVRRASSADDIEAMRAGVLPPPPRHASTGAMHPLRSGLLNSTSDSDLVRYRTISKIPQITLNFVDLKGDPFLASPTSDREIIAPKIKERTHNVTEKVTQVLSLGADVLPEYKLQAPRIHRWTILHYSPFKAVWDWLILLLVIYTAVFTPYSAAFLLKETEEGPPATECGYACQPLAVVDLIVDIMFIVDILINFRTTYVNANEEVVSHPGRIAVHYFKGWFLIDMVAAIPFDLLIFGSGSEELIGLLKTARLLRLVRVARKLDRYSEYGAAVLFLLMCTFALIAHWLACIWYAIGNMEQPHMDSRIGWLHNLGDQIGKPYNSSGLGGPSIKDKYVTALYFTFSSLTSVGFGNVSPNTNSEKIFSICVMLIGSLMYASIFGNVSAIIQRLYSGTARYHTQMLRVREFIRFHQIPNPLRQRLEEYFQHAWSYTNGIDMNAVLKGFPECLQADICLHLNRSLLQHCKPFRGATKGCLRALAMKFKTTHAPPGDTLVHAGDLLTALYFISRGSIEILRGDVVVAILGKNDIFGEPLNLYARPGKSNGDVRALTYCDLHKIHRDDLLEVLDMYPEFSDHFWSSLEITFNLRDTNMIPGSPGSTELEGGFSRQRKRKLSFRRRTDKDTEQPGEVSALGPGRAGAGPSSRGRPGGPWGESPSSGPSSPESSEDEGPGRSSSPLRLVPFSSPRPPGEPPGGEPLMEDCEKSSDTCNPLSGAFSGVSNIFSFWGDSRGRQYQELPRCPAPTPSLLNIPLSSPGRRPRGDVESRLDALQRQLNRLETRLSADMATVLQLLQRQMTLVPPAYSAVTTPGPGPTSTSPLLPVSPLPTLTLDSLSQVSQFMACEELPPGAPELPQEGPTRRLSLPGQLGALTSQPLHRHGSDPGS
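U2OS cells were transduced with wild-type KCNH2 virus (2.03 x 10^8 / mL) for 4 h at room temperature, then cultured overnight at 37 C. Thallium flux was read with FluxOr dye. Rate constants were normalized to DMSO controls.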
MCF10A rereplic: inducers of DNA re-replication in MCF 10A breast cells; MCF 10A DNA re-replication, Hoechst nuclear intensity, 48 h; Potency, µM (series often up to 46.1 µM), without a hit: at the top dose activity, positive = re-replication, most hits filed as activators; 350,000 compounds, 2.9% hits; AID 624296; note: potency is the fitted concentration of half-maximal effect; % of control where 0% means no effect; nearly all actives have a fitted effect of over 50% in size
KB-V1 MDR tox: KB-V1 MDR subline cytotoxicity | Potency, µM (highest dose often 46.1 µM), actives largely listed as cytotoxic | AID 1347076 | 400,000 compounds, 3.4% hits | KB-V1 MDR cells viability, CellTiter-Glo, 72 h; note: potency is the fitted concentration of half-maximal effect; % is set by controls: 0 for no effect and ±100 for the full control effect; nearly all actives have a fitted effect of over 60% in size
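Following 72 h at 37 degrees C with compound, KB-V1 cell viability was read by CellTiter-Glo luminescence, medium being phenol-red-free DMEM plus 10% FBS; concentration-response parameters came from normalized, curve-fitted qHTS data.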
KB-3-1 cytotox: kills parental KB-3-1 adenocarcinoma cells; AID 1347075; KB-3-1 viability, CellTiter-Glo ATP luminescence, 72 h; 400,000 compounds, 1.4% hits; Potency, µM (series often up to 46.1 µM), actives largely listed as cytotoxic; note: potency is the fitted concentration of half-maximal effect; % is set by controls: 0 for no effect and ±100 for the full control effect; nearly all actives have a fitted effect of over 60% in size
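Cytotoxicity measured as CellTiter-Glo luminescence after 72 h at 37 C. Compound titrations were pinned onto drug-naive KB-3-1 parental adenocarcinoma cells grown in DMEM with 10% FBS, and normalized data fitted to concentration-response curves.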
SW480 rerep: DNA re-replication induction in SW480 cells; Potency, µM (top dose mostly 46.1 µM), inactives show at the top dose re-replication activation, actives largely listed as activators; 340,000 compounds, 1.8% hits; SW480 DNA re-replication, Hoechst DNA content imaging, 48 h; AID 624297; note: potency is the fitted concentration of half-maximal effect; % of control where 0% means no effect; nearly all actives have a fitted effect of over 55% in size
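SW480 cells exposed to compounds for 48 hr at 37 C, 5% CO2, then Hoechst-stained 40 min. Nuclear DNA content imaged by fluorescence scanning (405 nm excitation, 500-530 nm emission); re-replication scored as increased high-intensity nuclei.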
Active calls of the source: *; i = inactive; ? = inconclusive; . = not tested or not shown; + = active, no number; ! = not active in a repeat; [ ] = another dose, or the depositor's remark. Unless noted, calls come from the whole dose curve; as a rule, active = well fitted curve in the direction sought with a large enough effect; inconclusive = small, poorly fitted or top-dose-only effect, or another doubt; inactive = no such curve, though single readings can be large; an effect the other way counts as inactive or inconclusive.

SMILES | KCNH2 3.1 block | KCNH2 WT inh | MCF10A rereplic | KB-V1 MDR tox | KB-3-1 cytotox | SW480 rerep
COC(=O)c1cc(OC)c(OC)cc1NC(=S)N1CCN(C/C=C/c2ccccc2)CC1 | -11.7 | -3.4 | 24.4% | i | i | 4.6%
COc1ccc(Cl)cc1NC(=O)c1sc2nc3n(c(=O)c2c1C)CCC3 | . | . | . | i | i | .
COc1ccc([N+](=O)[O-])c(S(=O)(=O)c2ccc(Cl)cc2)n1 | 14.4 | 0.7 | 3.66µM* | i | ? | 2.91µM*
CCN(CC)C(=O)CSc1nc2cc3c(cc2c(=O)n1Cc1ccc(OC)cc1)OCO3 | -4.1 | 1.1 | 5.3% | i | i | 4.4%
O=c1cc(NS(=O)(=O)c2ccccc2)nc(SCc2ccc(Cl)cc2)[nH]1 | -2.6 | -4.1 | ? | 16.4µM* | i | -3.6%
C=CCn1c(N)c(C(=O)Nc2ccc(C)cc2)sc1=S | -1.2 | 28.2 | 6.3% | 18.4µM* | i | -7.3%
OC(COC(c1ccccc1)c1ccccc1)CN1CCN(c2ccccn2)CC1 (stereo not drawn) | -44.4 | i | ? | i | i | 24.7%
O=[N+]([O-])c1ccccc1/C=N/N1CCN(c2ccccn2)CC1 | -8.8 | 15.6 | 28.3% | 14.6µM* | i | -3.2%
CCCOc1ccc([C@@H]2C3CN(C(=O)OCC)CC=C3C(C#N)=C(N)C2(C#N)C#N)cc1OC (stereo partly drawn) | -9.5 | -0.4 | 13.0% | i | i | 10.9%
CC1CCN(C(=O)Cn2c(=O)n(Cc3ccc4c(c3)OCO4)c(=O)c3ccccc32)CC1 | 26.3 | 8.6 | 4.9% | ? | i | 13.7%
CCOc1ccc(NCc2nnc(SCc3ccccc3Cl)n2-c2ccccc2)cc1 | -2.4 | 31.2 | ? | 20.6µM* | i | 20.3%
N/C(=N/OC(=O)c1ccccc1Cl)c1ncc([N+](=O)[O-])s1 | -9.3 | 1.1 | ? | ? | 23.1µM* | ?
COc1ccccc1-c1c(C(F)(F)F)oc2cc(OC(=O)c3ccccc3[N+](=O)[O-])ccc2c1=O | -4.7 | 1.9 | ? | i | i | 0.3%
CC(C)C(OC(=O)C1=Cc2ccccc2OC1)C(=O)NCC1CCCO1 (stereo not drawn) | 10.5 | -1.9 | 16.4µM* | i | i | -8.2%
CCOC(=O)N1CCN(c2nc(-c3ccccc3)c3ccccc3n2)CC1 | -11.0 | 8.3 | 8.2µM* | i | i | 16.4µM*
Cc1c(C(=O)Nc2ccccc2N2CCN(C)CC2)oc2ccc(F)cc12 | -0.9 | 13.9 | ? | ? | 16.4µM* | ?
Cn1c(NCc2ccncc2)nc2cc(-c3ccsc3)sc2c1=O | . | . | . | i | i | .
O=C(Nc1ccc(C(=O)OC[C@@H]2CCCN3CCCC[C@H]23)cc1)c1cccc(Br)c1 | -26.5 | -4.5 | 23.1µM* | i | i | -4.9%
O=C(NCc1cccc(C(F)(F)F)c1)N1CCN(S(=O)(=O)c2ccccc2F)CC1 | 7.3 | -8.3 | 21.1% | ? | i | 0.9%
O=C(COC(=O)c1c2c(nc3ccccc13)/C(=C/c1cccc([N+](=O)[O-])c1)CCC2)NC1CCS(=O)(=O)C1 (stereo not drawn) | 0.2 | -0.5 | ? | 23.1µM* | ? | .
COc1ccc(CN(C(=O)c2ccc(-c3ccccc3)[nH]2)C(C(=O)NC(C)(C)C)c2ccncc2)cc1 (stereo not drawn) | -6.6 | 7.8 | 13.6% | 11.6µM* | ? | ?
COc1ccc2c(c1)CCc1c(C(=O)Nc3c(C)nn(Cc4ccccc4)c3C)noc1-2 | -71.1* | -5.6 | ? | ? | i | 2.6%
Cc1cccc(/C=C/C(=O)c2ccc([N+](=O)[O-])o2)c1 | -14.3 | -3.3 | 11.6µM* | i | ? | ?
CC(NC(=O)c1cc(-c2ccccn2)nc2ccc(Cl)cc12)C1CCCO1 (stereo not drawn) | -15.6 | -5.9 | ? | . | . | 8.0%
CCOc1cccc2sc(Nc3nc4ccc(NC(C)=O)cc4s3)nc12 | -7.5 | 27.4 | 3.66µM* | ? | 11.6µM* | 4.11µM*
SMILES | KCNH2 3.1 block | KCNH2 WT inh | MCF10A rereplic | KB-V1 MDR tox | KB-3-1 cytotox | SW480 rerep
CCCOc1ccc2oc(=O)c3c(c2c1)CCCN3C(=O)CN1CCCC(C(=O)OCC)C1 (stereo not drawn) | -27.1 | 4.6 | 10.1% | 11.6µM* | i | 3.4%
CCOC(=O)N1CCC(n2c(SCC(=O)N3CCC(C)CC3)nc3ccccc3c2=O)CC1 | -1.0 | -4.5 | ? | 20.6µM* | ? | 11.8%
Cc1c(C(=O)N2CCC(C)CC2)sc2ncnc(N3CCN(c4ccccc4)CC3)c12 | -4.7 | 3.3 | 7.8% | 4.61µM* | i | -6.1%
CCCC[C@H]1COCCS(=O)(=O)N1Cc1ccc(Br)cc1 | -11.5 | -10.7 | 4.7% | ? | ? | -9.7%
CCc1nc2ccc(C(=O)N(C)CCN(C)C)cn2c1N(C)Cc1cc2ccccc2s1 | . | . | . | i | i | .
COc1ccc(Cl)cc1NC(=O)c1c(NCc2ccc(C)o2)sc2c1CCCCC2 | . | . | . | i | i | .
CCN(c1ccccc1)S(=O)(=O)c1ccc(OC)c(NC(=O)Cc2ccc(F)cc2)c1 | -2.5 | 21.7 | ? | i | i | -27.9%
CC1=C(C(=O)NC2CCCc3c2cnn3-c2cccc(C)c2C)OCCO1 (stereo not drawn) | 20.4 | 19.0 | 2.1% | ? | ? | -0.5%
N/C(Cc1ccc([N+](=O)[O-])cc1)=N\OC(=O)c1ccc([N+](=O)[O-])cc1 | -19.4 | -17.6 | 2.0% | ? | i | -6.0%
Fc1cccc(F)c1/C=N/Nc1ccccn1 | 18.7 | -1.7 | ? | i | i | 27.5%
COc1c(O[C@H]2O[C@@H](CO)[C@@H](O)[C@@H](O)[C@@H]2O)cc2c(c1OC)-c1ccc(SC)c(=O)cc1[C@H](NC(C)=O)CC2 | . | . | -0.4%[20.6 µM] | . | . | 0.4%[20.6 µM]
CN(C(=O)COC(=O)/C=C/c1cccc([N+](=O)[O-])c1)C1CCS(=O)(=O)C1 (stereo not drawn) | -7.1 | 32.5 | 21.1% | i | ? | -2.0%
CCOC(=O)C1CCN(CC(=O)N2CCCc3c2c(=O)oc2ccc(OCc4ccccc4)cc32)CC1 | . | . | . | i | i | .
Cc1ccc(Cl)c(Nc2ccccc2C(=O)O)c1Cl | -3.2 | -7.1 | 26.6µM*! | i | i | -8.7%
Cc1nc2ccc(NC(=O)c3ccc(Cl)c(NC(=O)c4cccs4)c3)cc2s1 | -22.9 | 0.2 | 1.8% | 23.1µM* | i | -8.5%
CC(C)NCC(O)COC1CCC(C(C)(C)C)CC1 (stereo not drawn) | -2.3 | 1.3 | 24.0% | ? | 23.1µM* | ?
CSc1ccccc1NC(=O)COC(=O)CSc1ccc(C)cc1 | 6.2 | -7.4 | 5.9% | i | i | -5.6%
